Assay results from ChEMBL document CHEMBL3988442, “University of Dundee, Small-Polar-MMV Screening Library” (2021).
Screen size: about 69,000 compounds; about 950 (1.4%) showed an effect of 50% or more. For the sample, strong results were picked, then their nearest neighbours and some compounds at random.

What follows are compounds tested on Mycobacterium tuberculosis (assay: Cornell M. t heat shock assay; further: in the data most compounds retested in dose-response had high values).
Format: functional, organism-based
Design: dose or concentration left out as unconfirmed

In order of rising “Percent Effect” value:
1. O=C(Nc1cccnc1)[C@@H]1COC[C@H]2CN(C3CCCC3)C[C@H]21.O=C(O)C(F)(F)F.O=C(O)C(F)(F)F  -37.6%
2. O=C(O)C(F)(F)F.O=C(c1ccccc1)N1CCOC2(CCN(Cc3cccs3)CC2)C1  -35.41%
3. COCC1CN(C(=O)Cc2cccs2)Cc2nnn(CC3CC3)c21 (stereo not given)  -31.31%
4. Nc1cc(CCC2CN(Cc3ccc4cc[nH]c4c3)CCO2)ccn1 (stereo not given)  -29.21%
5. CCCC(=O)N1CCCC(c2cc3cccnc3c(O)n2)C1 (stereo not given)  -27.54%
6. COc1ccc(-c2noc(CNC(C)Cn3cccn3)n2)c(OC)c1 (stereo not given)  -27.41%
7. Cc1ccsc1CN1C[C@@H]2COC[C@]2(COCC(=O)N(C)C)C1.O=C(O)C(F)(F)F  -23.94%
8. Cc1nc(COc2ccc(CNCCn3cccn3)cc2)cs1  -21.22%
9. CNc1ncc2c(n1)CN(CCc1ccc(F)cc1)C2=O  -20.93%
10. CC1CCN(c2ncc3c(n2)CN(C2CCS(=O)(=O)C2)C3=O)CC1 (stereo not given)  -20.34%
11. COCCCN(Cc1ccccn1)Cc1ccnn1C1CCCCO1.O=C(O)CC(O)(CC(=O)O)C(=O)O (stereo not given)  -20.24%
12. Cc1cc(N2CCN(C(=O)[C@@H]3C[C@@H]4C=C[C@H]3C4)CC2)cc(C)n1  -20.18%
13. COCC1CN(CC2CC2)Cc2nn(CC3CC3)cc21.O=C(O)C(F)(F)F (stereo not given)  -19.88%
14. CCc1oc(C(=O)N2CC[C@H]3CC[C@@H](C2)N3)cc1CN(CC)CC  -18.46%
15. COc1cccc(-c2nc(CNCc3cccnc3)cs2)c1  -18.41%
16. O=C(O)C(F)(F)F.c1cnc(N2CCOCC3(CN(Cc4cc[nH]n4)CCO3)C2)nc1 (stereo not given)  -18.22%
17. CN(CCOc1cccc(F)c1)CC(=O)Nc1ccncc1  -17.11%
18. O=C(CC1CC1)N1C[C@@H]2CCN(c3cnccn3)C[C@@H]2C1.O=C(O)C(F)(F)F  -16.38%
19. Cc1nn(C)cc1CN(C)C(=O)c1ccccn1  -16.12%
20. Cc1ccc(CN2CCC3(CC2)CN(c2ccccc2)C(=O)CO3)o1.O=C(O)C(F)(F)F  -15.41%
21. CC(CS(C)(=O)=O)NCc1cc(Cl)ccc1F (stereo not given)  -12.53%
22. CS(=O)(=O)Cc1ccccc1NCc1cc(Cl)ccc1Cl  -12.17%
23. Cc1ccc(CN2Cc3nnn(C)c3C(COCC3CC3)C2)s1.O=C(O)C(F)(F)F (stereo not given)  -11.83%
24. Cc1nccn1-c1cccc(C2CCCN2)n1.Cl (stereo not given)  -11.58%
25. CNC(=O)[C@H]1CO[C@H]2CCN(c3ncc(F)cn3)C[C@H]2C1.O=C(O)C(F)(F)F  -11.38%
26. CCOC1COC2(CCN(CC3CC3)CC2)C1.O=C(O)C(F)(F)F (stereo not given)  -11.36%
27. O=C(Cc1cccc(F)c1F)NS(=O)(=O)c1ccc(Cl)cc1F  -11.18%
28. CCCC(=O)N1CCC(c2cc3cccnc3c(O)n2)CC1  -11.07%
29. CN(C)C(=O)Cc1ccccc1NCc1cccc(F)c1F  -10.01%
30. CCOCC(=O)N1CCC(c2cc3ncccc3c(O)n2)CC1  -9.964%
31. Cc1nc(NC2CCCC2)cc(C2CCN2C(=O)c2ccccn2)n1 (stereo not given)  -9.873%
32. CCn1nc(C)c(CN(CCCN(C)C)Cc2ccccn2)c1C  -9.336%
33. CC(=O)N1CCN(c2cncc(C3CCNCC3)n2)CC1.Cl  -8.785%
34. CC(C)NC(=O)N(Cc1cc(O)nc2ccccc12)C(C)C  -8.593%
35. CCCc1cc(=O)[nH]c(-c2ccccc2CN(C)CCC(C)C)n1  -7.876%
36. O=C(CN1CC(c2nc(-c3ccco3)no2)C1)NCCc1ccccc1.O=C(O)C(=O)O  -7.325%
37. Cc1nnc(CN(C)C2CCCN(Cc3noc(C4CC4)n3)C2)o1 (stereo not given)  -4.888%
38. CC(C)(CNC(=O)C(C)(C)c1ccccc1F)C(N)=O  -4.561%
39. CCn1nc(C)c(CN(CCOC)Cc2ccccn2)c1C  -2.912%
40. COc1nn(C)c2c1CCCN(C(=O)c1cccc3cccnc13)C2.O=C(O)C(F)(F)F  -1.629%
41. CCN(CC)C(=O)CCCNC(=O)c1csc(NC2CC2)n1  -1.337%
42. COCCCN(Cc1cc(O)nc2ccccc12)C(=O)NC(C)C  -0.9795%
43. CC(C)N(C)Cc1nnn2c1CN(Cc1cccnc1)CCC2.O=C(O)C(F)(F)F.O=C(O)C(F)(F)F.O=C(O)C(F)(F)F  -0.7766%
44. Cc1cccc(NC(=O)c2csc(NCC(C)C)n2)n1  -0.3454%
45. O=C(NCc1ccccn1)[C@@H]1COC[C@H]2CN(C3CCOCC3)C[C@H]21.O=C(O)C(F)(F)F.O=C(O)C(F)(F)F  0.9957%
46. CC(NC(=O)Nc1nccs1)C(=O)NC1CCCC1 (stereo not given)  1.171%
47. Cc1cccc(CN2C[C@@H]3COC[C@]3(CNC(=O)C3CC3)C2)c1.O=C(O)C(F)(F)F  2.9%
48. Cc1sc(NC(=O)CN(C)CCOc2cccc(F)c2)c(C)c1C  3.214%
49. CC1CCN(C(=O)C2(Cc3cc(C4CCOC4)no3)CCNCC2)CC1.Cl (stereo not given)  3.404%
50. CN(C)C(=O)N1C[C@@H]2CC[C@H](C1)N(Cc1nnc(-c3ccco3)o1)C2  3.686%
51. O=C(O)C(F)(F)F.O=C(c1cscn1)N1CCC2(CCN(Cc3cccs3)CC2)C1  3.711%
52. Cc1nnc(SCc2ccccn2)s1  4.26%
53. CC(C)n1c(=O)nc2n1C(=O)N(c1ccc(Cl)cc1)C2  4.407%
54. Cc1cnn(CCNCc2ccc(OCc3csc(C)n3)cc2)c1  5.493%
55. O=c1cc(C2CCNCC2)nc(CCc2ccccn2)[nH]1  6.043%
56. Cc1nnc(N2CC[C@H]3C[C@H](C(=O)N(C)C)O[C@@H]3C2)s1.O=C(O)C(F)(F)F  7.027%
57. CC(C)(C(=O)NCC(N)=O)c1ccccc1F  8.109%
58. CC(C)Nc1nc(C(=O)Nc2ccccn2)cs1  9.074%
59. COCC(=O)N1CCC(c2cc3ncccc3c(O)n2)CC1  10.22%
60. COc1cccc(CC(=O)N2CC[C@@H](OC)[C@@H]2Cc2cccnc2)c1.O=C(O)C(F)(F)F  11.27%
61. CC(=O)N1C[C@@H]2CC[C@H](C1)N(S(=O)(=O)c1ccc(C#N)cc1Cl)C2  12.47%
62. Cn1nc(C(=O)N2CCOCC2)cc1C(=O)Nc1ccc(Cl)cc1Cl  13.26%
63. O=C(NCCCN1CCOCC1)c1ccc(-n2ccc3ccccc32)s1  14.99%
64. CC(C)CCNc1nc(C(=O)NC2CC2)cs1  15.23%
65. Cc1cnn(CCCNCc2csc(COc3ccccc3)n2)c1  15.28%
66. CN(C)C(=O)N1C[C@@H]2CC[C@H](C1)N(Cc1nnc(-c3ccccc3)o1)C2  16.99%
67. CN(C)C(=O)N1CCO[C@@H]2CC(COCc3cccnc3)C[C@H]21.O=C(O)C(F)(F)F (stereo not given in full)  17.51%
68. Cc1ccc(-c2nc(CN3CCOC(Cn4cccn4)C3)cs2)o1 (stereo not given)  19.35%
69. Cn1cc(CN(Cc2ccccn2)Cc2ccccc2Cl)cn1  20.97%
70. O=C(NCCCN1CCCC1=O)c1ccc(-n2ccc3ccccc32)s1  22.37%
71. COCC1CC2(CCN(c3cccc(C)n3)CC2)CN1C(C)C.O=C(O)C(F)(F)F.O=C(O)C(F)(F)F (stereo not given)  24.58%
72. CCOC(=O)[C@]12CCCN(Cc3cccs3)C[C@H]1CN(CC(C)C)C2.O=C(O)C(F)(F)F.O=C(O)C(F)(F)F  26.18%
73. CCCS(=O)(=O)N1CCC2(CC1)CN(CC1CCOC1)c1ccccc12.O=C(O)C(F)(F)F (stereo not given)  28.34%
74. CC(C)NC(=O)c1csc(NC2CC2)n1  28.59%
75. CC(Cn1cccn1)NCc1csc(-c2ccccc2)n1 (stereo not given)  29.32%
76. CCc1c(C)nc(SCc2ccccn2)[nH]c1=O  33.29%
77. CC(C)CCNC(=O)c1csc(NC2CC2)n1  43.35%
78. c1ccc(OCc2nc(CNCCn3cccn3)cs2)cc1  46.73%
79. CS(=O)(=O)Cc1ccc(Cl)cc1NCc1ccccc1F  52.35%
80. Cc1nn(C)cc1CN(Cc1ccccn1)Cc1ccccc1Cl  53.11%
81. Cc1ccc(-c2nc(CNC(C)Cn3cccn3)cs2)o1 (stereo not given)  55.14%
82. CS(=O)(=O)Cc1ccc(Cl)cc1NCc1cccc(F)c1F  57.79%
83. COc1ccc(-c2nc(CNC(C)Cn3cccn3)cs2)cc1 (stereo not given)  58.05%
84. CCn1nc(C)c(CN(Cc2ccccn2)Cc2ccccc2Cl)c1C  58.2%
85. O=C(CCC1CCCC1)N1CCC(c2cc3ncccc3c(O)n2)CC1  59.08%
86. O=C(CC1CCCC1)N1CCC(c2cc3ncccc3c(O)n2)CC1  63.36%
87. CCCc1cc(=O)[nH]c(SCc2ccccn2)n1  69.86%
88. CCc1cc(=O)[nH]c(SCc2ccccn2)n1  70.99%
89. COc1cccc(-c2nc(CNC(C)Cn3cccn3)cs2)c1 (stereo not given)  89.4%
90. Cc1ccc(OCc2nc(CNCCn3cccn3)cs2)cc1  94.11%
91. Cc1csc(NC(=O)CN(C)CCOc2cccc(F)c2)n1  95.41%
92. CN(C)C(C)(C)CNC(=O)C(C)(C)c1ccccc1F  97.79%
93. O=C(NCCCN1CCCCC1)c1ccc(-n2ccc3ccccc32)s1  102.3%
94. Cc1cnn(CCNCc2csc(COc3ccccc3)n2)c1  103.7%
95. Cc1cnc(NC(=O)c2csc(NCC(C)C)n2)s1  103.8%
96. CN(C)C(=O)N1C[C@@H]2CC[C@H](C1)N(Cc1nnc(C3CC3)o1)C2  104.3%
97. COCCN(Cc1cc(O)nc2ccccc12)C(=O)NC(C)C  104.4%
98. O=C(Nc1ccccn1)c1csc(NC2CCCC2)n1  105.9%
99. Cc1cnc(NC(=O)c2csc(NC3CCCC3)n2)s1  106.1%
100. O=C(Nc1nccs1)c1csc(NC2CCCC2)n1  106.3%
